Assay outcomes (PubChem BioAssay)
IDE exosite inh = insulin-degrading enzyme (human) exo-site inhibition; P14735; purified IDE, FL-6b probe fluorescence polarization; hits give low values; z-score at 20 µM; actives 6.3% (n = 17,000);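 active = z-score of -3 or lower, meaning strong loss of probe binding signal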;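 note: His-tagged human IDE residues 42-1019 made in E. coli with 30 nM FL-6b probe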
Target sequence (P14735 42-1019 limits assumed): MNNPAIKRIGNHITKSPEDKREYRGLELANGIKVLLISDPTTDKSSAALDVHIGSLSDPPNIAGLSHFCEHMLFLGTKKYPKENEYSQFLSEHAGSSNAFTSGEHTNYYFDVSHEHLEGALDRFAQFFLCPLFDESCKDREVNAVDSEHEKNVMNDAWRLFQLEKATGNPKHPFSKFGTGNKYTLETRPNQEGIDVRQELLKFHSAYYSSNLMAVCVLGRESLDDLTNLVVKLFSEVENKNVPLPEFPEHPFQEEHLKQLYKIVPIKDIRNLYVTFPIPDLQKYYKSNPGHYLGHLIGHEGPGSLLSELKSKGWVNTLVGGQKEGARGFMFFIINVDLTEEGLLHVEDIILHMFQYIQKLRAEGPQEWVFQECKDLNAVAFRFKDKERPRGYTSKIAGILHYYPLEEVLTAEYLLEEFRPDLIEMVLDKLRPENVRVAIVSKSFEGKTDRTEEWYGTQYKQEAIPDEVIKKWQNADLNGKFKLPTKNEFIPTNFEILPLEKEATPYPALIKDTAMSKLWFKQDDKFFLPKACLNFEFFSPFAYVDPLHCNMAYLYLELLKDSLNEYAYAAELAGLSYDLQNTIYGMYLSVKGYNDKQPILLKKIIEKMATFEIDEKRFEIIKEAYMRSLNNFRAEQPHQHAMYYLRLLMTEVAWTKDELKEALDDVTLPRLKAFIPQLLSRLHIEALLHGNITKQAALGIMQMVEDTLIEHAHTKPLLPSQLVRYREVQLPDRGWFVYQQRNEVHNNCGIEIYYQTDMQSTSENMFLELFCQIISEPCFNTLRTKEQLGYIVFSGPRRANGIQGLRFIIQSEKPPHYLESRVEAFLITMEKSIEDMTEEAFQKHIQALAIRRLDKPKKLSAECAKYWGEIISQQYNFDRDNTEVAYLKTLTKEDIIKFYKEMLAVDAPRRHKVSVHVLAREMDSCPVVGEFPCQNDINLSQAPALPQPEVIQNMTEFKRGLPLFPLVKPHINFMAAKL
Hits are given with their value. The full list was thinned out, with hits kept by preference.

Screening Cc1nc(N2[C@@H](C#N)[C@@H](c3ccccc3)[C@@H]2CO)sc1C returned IDE exosite inh inactive.
For Cc1ccccc1-c1ccc([C@H]2[C@@H](CO)N3C(=O)CN(C(=O)c4ccc(F)cc4)C[C@@H]23)cc1 the results were IDE exosite inh inactive.
For O=C(NC1CCCC1)N1CC(=O)N2[C@H](CO)[C@H](c3ccc(-c4ccncc4)cc3)[C@@H]2C1 the results were IDE exosite inh inactive.
Screening O=C(Cc1cccnc1)N1CC(=O)N2[C@H](C1)[C@@H](c1ccc(C#CC3CCCCC3)cc1)[C@@H]2CO returned IDE exosite inh inactive.
For O=C(NC[C@H]1N[C@H](CO)[C@@H]1c1ccc(-c2cncnc2)cc1)C1CCCCC1 the results were IDE exosite inh inactive.
`CCS(=O)(=O)N1CC(=O)N2[C@H](CO)[C@@H](c3ccc(C#Cc4ccc(F)cc4)cc3)[C@H]2C1` gave IDE exosite inh inactive.
Screening CCC(=O)N1CCCCN2[C@H](C1)[C@@H](c1ccc(C#Cc3ccccc3)cc1)[C@@H]2CO returned IDE exosite inh inactive.
Screening O=C(Nc1cccc(F)c1)N1CCCCN2[C@H](CO)[C@H](c3ccc(C#Cc4ccccc4)cc3)[C@H]2C1 returned IDE exosite inh inactive.
`CCCNC(=O)N1CC(=O)N2[C@H](CO)[C@@H](c3ccc(C#Cc4cccc(F)c4)cc3)[C@@H]2C1` gave IDE exosite inh -6.4.
`CCN(C[C@H]1N[C@H](CO)[C@H]1c1ccc(-c2ccccc2)cc1)C(=O)COC` gave IDE exosite inh inactive.
`O=C(NC[C@@H]1N[C@@H](CO)[C@@H]1c1ccccc1)C1CC1` gave IDE exosite inh inactive.
For O=C(c1cccc(F)c1)N1CC(=O)N2[C@H](CO)[C@@H](c3ccc(C#Cc4ccc(F)cc4)cc3)[C@@H]2C1 the results were IDE exosite inh inactive.
`O=C(NC1CCCC1)N1CCCCN2[C@H](CO)[C@@H](c3ccc(-c4cccnc4)cc3)[C@@H]2C1` gave IDE exosite inh inactive.
Screening C/C=C/c1ccc([C@H]2[C@H](CO)N3C(=O)CN(C(=O)NC4CCCCC4)C[C@@H]23)cc1 returned IDE exosite inh inactive.
For N#C[C@H]1[C@@H](c2ccc(C#Cc3ccccc3F)cc2)[C@@H](CO)N1C(=O)C1CC1 the results were IDE exosite inh -3.36.
For COc1ccc(C#Cc2ccc([C@H]3[C@H]4CN(C(=O)C5CCOCC5)CC(=O)N4[C@H]3CO)cc2)cc1 the results were IDE exosite inh inactive.
Screening COc1ccc(S(=O)(=O)Nc2ccc3c(c2)C(=O)N([C@@H](C)CO)C[C@H](C)[C@H](CN(C)Cc2ccc(C(F)(F)F)cc2)OCCCC[C@H](C)O3)cc1 returned IDE exosite inh inactive.
Screening COc1cccc(-c2ccc(C3[C@@H]4CN(Cc5cccc(F)c5)C[C@H]3N4)cc2)c1 (stereo partly specified) returned IDE exosite inh inactive.
For O=C(Nc1ccc(F)cc1)N1CC(=O)N2[C@H](CO)[C@@H](c3ccc(C#Cc4ccccc4)cc3)[C@@H]2C1 the results were IDE exosite inh inactive.
`O=C(c1cccc(F)c1)N1CC(=O)N2[C@H](CO)[C@H](c3ccc(-c4cccnc4)cc3)[C@@H]2C1` gave IDE exosite inh inactive.
O=C(CC1CC1)N1CC(=O)N2[C@H](CO)[C@@H](c3ccc(-c4cccnc4)cc3)[C@@H]2C1 was read as IDE exosite inh inactive.
For COc1cccc(-c2ccc([C@H]3[C@@H](CO)N4CCCCN(C(=O)NC(C)C)C[C@@H]34)cc2)c1 the results were IDE exosite inh -5.79.
For Cc1cccc(-c2ccc([C@@H]3[C@H](CO)N4C(=O)CN(C(=O)c5ccccc5)C[C@@H]34)cc2)c1 the results were IDE exosite inh -4.62.
For C/C=C/c1ccc([C@H]2[C@@H](CO)N(S(C)(=O)=O)[C@@H]2CN(CCC)C(C)=O)cc1 the results were IDE exosite inh inactive.
COCC(=O)N1CC(=O)N2[C@@H](CO)[C@@H](c3ccc(Br)cc3)[C@@H]2C1 was read as IDE exosite inh inactive.
`O=C(C[C@@H]1CC[C@@H]2[C@H](COC[C@H](O)CN2S(=O)(=O)c2cccc(Cl)c2)O1)N1CCOCC1` gave IDE exosite inh inactive.
Screening N#C[C@H]1[C@@H](c2ccccc2)[C@H](CO)N1S(=O)(=O)c1ccc(F)cc1 returned IDE exosite inh inactive.
`CCCC#Cc1ccc([C@H]2[C@@H](CO)N3C(=O)CN(C(=O)c4ccccc4)C[C@@H]23)cc1` gave IDE exosite inh inactive.
Screening O=C(c1ccccn1)N1CC(=O)N2[C@H](C1)[C@@H](c1ccc(-c3cccc(F)c3)cc1)[C@@H]2CO returned IDE exosite inh -7.75.
`O=C(c1ccccc1F)N1CC(=O)N2[C@@H](CO)[C@H](c3ccc(-c4cccnc4)cc3)[C@@H]2C1` gave IDE exosite inh inactive.
COC(=O)c1ccc(CN2CC(=O)N3[C@H](C2)[C@@H](c2ccc(Br)cc2)[C@@H]3CO)cc1 was read as IDE exosite inh inactive.
`C[C@H]1CN([C@@H](C)CO)C(=O)c2ccccc2-c2ccccc2CO[C@@H]1CN(C)C(=O)Nc1ccc(-c2ccccc2)cc1` gave IDE exosite inh inactive.
CC(C)NC(=O)N1[C@H](CO)[C@@H](c2ccccc2-c2ccc(F)cc2)[C@@H]1C#N was read as IDE exosite inh inactive.
CCCNC(=O)N1CCC2(CC1)CN(C(=O)CC1CC1)[C@H](CO)c1c2c2ccc(OC)cc2n1C was read as IDE exosite inh inactive.
Screening Cc1cccc(-c2ccc([C@@H]3[C@@H](CO)N4CCCCN(C(=O)c5cccnc5)C[C@@H]34)cc2)c1 returned IDE exosite inh -3.3.
COc1ccc2c3c([nH]c2c1)[C@H](CO)N(Cc1ccccc1)CC31CN(C(=O)Nc2cccc(F)c2)C1 was read as IDE exosite inh inactive.
COc1ccc2c3c([nH]c2c1)[C@H](CO)N(Cc1ccc(Cl)cc1)CC31CCN(Cc2nccs2)CC1 was read as IDE exosite inh inactive.
Screening COc1cccc(-c2ccc([C@@H]3[C@@H](CO)N4CCCCN(C(=O)c5ccc(F)cc5)C[C@H]34)cc2)c1 returned IDE exosite inh inactive.
Screening COCC#Cc1ccc([C@H]2[C@@H](CO)N3CCCCN(C(=O)COC)C[C@H]23)cc1 returned IDE exosite inh inactive.
Screening COCC(=O)N1CC(=O)N2[C@H](CO)[C@@H](c3ccc(C#CCc4ccccc4)cc3)[C@@H]2C1 returned IDE exosite inh inactive.
For COc1cccc(-c2ccc([C@@H]3[C@@H](CO)N4C(=O)CN(C(=O)c5cccnc5)C[C@@H]34)cc2)c1 the results were IDE exosite inh -3.7.
Screening COCC(=O)N1CC[C@H]2[C@H](CO)Nc3ccc(C#Cc4ccc(F)cc4)cc3[C@H]21 returned IDE exosite inh inactive.
`COc1ccc(-c2ccc([C@@H]3[C@H]4CN(CC5CCOCC5)CCCCN4[C@H]3CO)cc2)cc1` gave IDE exosite inh inactive.
`COc1cccc(C(=O)Nc2ccc3c(c2)OC[C@@H](C)N(CCc2ccccc2)C[C@H](C)[C@@H](OC)CN(C)C3=O)c1` gave IDE exosite inh inactive.
Screening COc1cccc(-c2ccc([C@H]3[C@H](CO)N4C(=O)CN(C(=O)C5CCOCC5)C[C@@H]34)cc2)c1 returned IDE exosite inh inactive.
Screening Cc1ccccc1-c1ccc([C@H]2[C@H]3CN(C(=O)c4ccc(F)cc4)CC(=O)N3[C@H]2CO)cc1 returned IDE exosite inh -4.3.
COc1cccc(-c2ccc([C@H]3[C@@H](CO)N4CCCCN(S(=O)(=O)c5cccs5)C[C@H]34)cc2)c1 was read as IDE exosite inh inactive.
Screening C[C@H](CO)N1C[C@H](C)[C@@H](CN(C)CC2CC2)Oc2ccc(NC(=O)CCC(F)(F)F)cc2CC1=O returned IDE exosite inh inactive.
